# Source: PubChem BioAssay (National Center for Advancing Translational Sciences (NCATS))
# D2 PAM-1 – human D2 receptor positive allosteric modulation; hit rate 0.23% among 360,000; DiscoveRx D2 beta-arrestin cells, luminescence, 90 min; 100% = 57 uM dopamine signal; P14416; AID 624464; potentiation, % (no concentration beside the values); in the data active = potentiation above about 50%; inconclusive = mostly about 30% to 49%
# Target sequence (P14416 whole entry, looked up): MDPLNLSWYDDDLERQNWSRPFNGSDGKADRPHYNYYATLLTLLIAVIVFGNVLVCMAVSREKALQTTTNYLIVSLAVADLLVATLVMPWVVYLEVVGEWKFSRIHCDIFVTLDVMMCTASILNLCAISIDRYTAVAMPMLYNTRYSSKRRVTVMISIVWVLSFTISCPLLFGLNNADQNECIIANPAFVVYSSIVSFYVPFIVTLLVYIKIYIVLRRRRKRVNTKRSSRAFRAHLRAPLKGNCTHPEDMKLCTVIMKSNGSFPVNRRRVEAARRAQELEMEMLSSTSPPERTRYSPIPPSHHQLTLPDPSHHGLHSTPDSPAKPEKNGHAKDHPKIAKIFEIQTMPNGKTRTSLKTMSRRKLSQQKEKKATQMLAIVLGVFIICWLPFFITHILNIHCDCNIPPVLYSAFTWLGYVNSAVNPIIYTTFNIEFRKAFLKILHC
#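 PathHunter D2 cells, attached overnight at 37 deg C, received compound in DMSO plus dopamine at EC20 (50 nM final) for 90 min at 37 deg C. Beta-arrestin recruitment was read as luminescence after 1 h with detection reagent at ambient temperature.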
# D2 ag-1 – human D2 receptor agonism in beta-arrestin assay; P14416; DiscoveRx PathHunter D2 beta-arrestin, luminescence, 90 min; 100% = 57 uM dopamine signal; activation, % (no concentration beside the values); hit rate 0.084% among 360,000; in the data active = activation above about 40%; inconclusive = between about 15% and that limit
#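 Agonist mode: compounds alone added to overnight-plated D2 PathHunter cells for 90 min at 37 C, with 57 uM final dopamine (EC100) defining full response. Beta-arrestin recruitment detected by chemiluminescent reagent, read after 1 h at ambient temperature.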
# D2 antag – antagonists of human D2 dopamine receptor; P14416; HEK293 TREx D2 cells, calcium flux, dopamine EC80; hit rate 2% among 340,000; inhibition, % at 10 µM; in the data active = inhibition above about 30%; inactive = below that, where a call was filed; note: 0% is about no effect
#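 Calcium mobilization kinetics were recorded at 1 s intervals in tetracycline-induced HEK293 T-REx D2 cells, first for 180 s after compound addition and then 180 s after EC80 dopamine.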
# D2 ag-2 – D2 dopamine receptor (human) agonism. P14416. activation, % at 2 µM. HEK293 T-REx D2 cells, calcium flux agonist mode. hit rate 0.53% among 340,000;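 active = activation over 3 SD above normal in the single-dose calcium agonist read, cut at about 30% in these data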; note: 0% is about no effect
#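 Calcium-flux readout, 1 cycle/sec over 180 s following compound pin transfer, in inducible HEK293 Trex D2 cells (force-coupled); dopamine controls included. Positive calcium responses during this window marked compounds as potential agonists.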
# D2 PAM-2 – D2 dopamine receptor (human) potentiation; P14416; HEK293 T-REx D2, calcium flux, EC20 dopamine potentiation; potentiation, % at 10 µM; hit rate 0.34% among 340,000; AID 485347;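 active = potentiation over 3 SD above the plate norm, cut at about 30% in these data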; note: 0% is about no effect
#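 Calcium flux readout, no-wash dye, 1 read/s. Inducible HEK293 Trex D2 line, overnight 30 C. Compound alone 180 s (agonist flags), then EC20 dopamine, another 180 s to score potentiation.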
# An asterisk follows results filed as active; u = inconclusive; x = no result shown. An excerpt weighted towards active compounds, which were near 2.4% of everything screened.
SMILES,D2 PAM-1,D2 ag-1,D2 antag,D2 ag-2,D2 PAM-2
CC1CCN(CCCOc2ccc(Cl)cc2Br)CC1,-29,-5,34*,0,-26
C=C(C)Cn1c(SCC(=O)O)nnc1-c1ccccc1,-1,1,-6,-1,5
CCn1c(CN2CCCCC2)nc2cc(S(=O)(=O)N3CCCCC3)ccc21,-15,-4,55*,-1,-29
O=C(Cn1c(NCCO)nc2ccccc21)c1ccc([N+](=O)[O-])cc1,-3,14,30*,0,7
COc1ccc(Nc2cc(C(=O)NCCCN3CCOCC3)c3ccccc3n2)cc1OC,-10,-6,30*,0,-5
Nc1c(C(=O)CSc2n[nH]c(-c3ccccc3Br)n2)c(=O)[nH]c(=O)n1C1CC1,-7,-4,-11,0,-6
Cc1cccc(NC(=O)CCS(=O)(=O)c2ccc3c(c2)NC(=O)CS3)n1,-6,0,39*,0,-3
Cc1nc(C)n(CC(C)C(=O)N2CCN(S(=O)(=O)c3ccccc3)CC2)n1 (stereo not drawn),-1,-2,32*,-1,-15
O=C(CN1C(=O)C2CC=CCC2C1=O)Nc1nc(-c2ccc(F)c(F)c2)cs1 (stereo not drawn),20,8,x,x,x
O=C(Nc1ccc(S(=O)(=O)Nc2ncccn2)cc1)c1cccnc1,1,1,42*,0,6
CCCC(=O)Nc1ccc2oc(-c3ccncc3)nc2c1,-6,-1,1,-1,34*
COc1ccc(F)cc1C(=O)C1CCCN(Cc2ccc(Oc3ncccn3)cc2)C1 (stereo not drawn),-20,-4,49*,0,-20
O=C(NCc1ccccc1)Nc1cccn(Cc2ccccc2Cl)c1=O,-4,-3,33*,-2,-7
COc1ccc(C(=O)OCC(=O)c2ccc(C3CCCCC3)cc2)cc1,1,1,9,1,1
Cc1ccccc1/C=C/c1nc2ccccc2c(=O)[nH]1,-9,2,0,0,3
COCCOC(=O)c1c(C)oc2ccc(O)c(CN3CCC(C)CC3)c12 (tested in a mixture with another compound),-7,-4,x,x,x
CCN(C(=O)COC(=O)c1c(-c2ccccc2)noc1C)c1c(N)n(Cc2ccccc2)c(=O)[nH]c1=O,-8,1,x,x,x
COc1ccccc1C/C(N)=N/OC(=O)c1cccc([N+](=O)[O-])c1,70*,u,4,-1,3
CCCCCC[N+](C)(C)CC/C=C1/c2ccccc2Sc2ccc(Cl)cc21,-9,3,75*,-2,-26
CC(C)CCN1C(Nc2ccccc2)=NC[C@@H]1CC(C)C,-9,-4,-1,0,-24
COc1ccc(C)cc1NC(=O)c1cc(S(=O)(=O)N2CCc3ccccc3C2)ccc1F,x,x,x,0,10
CCOC(=O)c1c(C)oc2c1c(CN1CCN(CCO)CC1)c(O)c1ccccc12,22,6,-10,0,7
Cc1cc(C)nc(N2CCN(c3nc(C)cc(C)n3)CC2)n1,x,x,0,-1,-5
Cc1cccnc1C(c1ccc(F)cc1)N(C)C(=O)C1CCN(CCOc2ccc(Cl)cc2Cl)CC1 (stereo not drawn),-18,-9,x,x,x
COc1ccc(C(=O)O)cc1Nc1nc2ccc(C)cc2n2cnnc12,x,x,x,0,12
SMILES,D2 PAM-1,D2 ag-1,D2 antag,D2 ag-2,D2 PAM-2
COc1ccc(/C(C)=N/Nc2nc3ccccc3n3cnnc23)cc1OC,-2,0,4,1,15
CCOc1ccccc1NC(=O)C1CCN(S(=O)(=O)c2c(C)noc2/C=C/c2ccc(C)cc2)CC1,x,x,x,x,4
CC1CCCCC1NC(=O)Cn1cccc1C(=O)c1ccccc1 (stereo not drawn),-9,-5,-10,0,35*
O=C(CN1CCN(c2ccccc2F)CC1)c1c[nH]c2ccccc12,-40,0,20,0,-17
O=C(NC1CC(=O)N(c2ccc(F)cc2)C1)C1CC1 (stereo not drawn),x,x,x,1,-3
COc1ccccc1N(C)S(=O)(=O)c1ccc(Cl)c(C(=O)NC2=NCCS2)c1,-4,1,-2,-8,-7
COc1ccc(OC)c(NC(=O)NCCN2CCN(c3ccccc3)CC2)c1,-17,1,-5,0,16
O=C(c1cccc(S(=O)(=O)N2CCOCC2)c1)N1CCN(S(=O)(=O)c2cccs2)CC1,-6,-3,42*,4,-1
CC(C)(C)c1ccc(C(=O)Nc2ccc([N+](=O)[O-])cn2)cc1,-27,-2,36*,0,-27
COc1ccc(C)cc1NC(=O)NCCC1=CCCCC1,-22,-3,86*,-1,-30
Cc1ccc2[nH]c3c(N4CCN(Cc5ccccc5)CC4)ncnc3c2c1,-20,5,39*,1,-18
COc1ccc(Br)cc1CNC(=O)c1cc2n(n1)CCCN(Cc1ccc(C)cc1)C2=O,x,x,x,2,0
COc1ccc(CN2CCN(c3ccccc3OC)CC2)cc1OC,-3,-4,66*,1,-33
NNc1ncnc2c1cnn2-c1ccccc1,-7,-4,31*,0,6
COCCCNc1nc(N)c([N+](=O)[O-])c(NC2CCCCC2)n1,-4,0,30*,4,20
Cc1nc2cccnc2n1-c1cccc(C(=O)N2CCN(c3cccc(Cl)c3)CC2)c1,x,x,x,-1,-15
Cc1ccccc1C(=O)OCc1cc(=O)n2nc(-c3cccs3)sc2n1,x,x,x,x,16
O=C(CN1CCc2cc3c(cc2C1)OCCCO3)Nc1c(F)cccc1F,-25,-1,42*,1,-3
O=C(Nc1ccccc1C(=O)OCc1cc(=O)n2nc(C3CC3)sc2n1)c1cccc(Cl)c1,x,x,x,2,0
O=C(NC1=NCCS1)c1cccc(S(=O)(=O)N2CCOCC2)c1,-4,0,34*,0,-8
CC(=O)c1cc2cc(O)ccc2o1,-9,-2,-10,1,-3
Cc1cc(C)c2c(n1)nn1c(NCCCn3ccnc3)cc(C)nc21,x,x,-17,0,34*
C/C(=N/Nc1ccc(C(=O)c2c(C)cc3ccccn23)cc1[N+](=O)[O-])c1ccc(O)cc1,-6,4,x,x,x
O=C(O)c1ccc(NS(=O)(=O)c2ccc3c(c2)C(=O)c2ccccc2C3=O)cc1,29,3,-8,0,2
COc1cc(NC(=O)CSc2nc(C)c(C)c(C)n2)cc(OC)c1,-2,-3,48*,-1,6
Cc1ccccc1CNC(=O)C1CCN(S(=O)(=O)Cc2ccccc2)CC1,x,x,x,2,6
O=C(COC(=O)[C@H](Cc1ccccc1)NC(=O)c1cccs1)Nc1ccccc1C(F)(F)F,-5,-1,4,0,-8
O=[N+]([O-])c1nn(-c2ccc3c(c2)OCCO3)n(O)c1=NCCCO,73*,u,4,0,0
O=C(NCC1CCCO1)c1cc2c([nH]c3ccccc32)c(-c2cccc(Br)c2)n1 (stereo not drawn),-64,6,34*,-1,-19
Cn1c(=O)cc(OCCCC(=O)NCCCN2CCN(Cc3ccccc3)CC2)c2ccccc21,-19,-2,-23,-1,-14
